From PubChem
Most compounds without a hit are left out; they make up all but 21% or so of the library.
Shiga toxin inh – blocks Shiga toxin action in Vero cells | actives 9.2% (n = 290,000) | Vero cells, Shiga toxin protein synthesis inhibition reporter | AID 2315 | inhibition, % at 38.7 µM; in the data active = inhibition mostly above about 28%, no sharp cut-off; inactive = mostly below about 43%; also: 0% is about no effect
CHX counter – counter-screen hit for Shiga toxin inhibitors, cycloheximide. actives 12% (n = 300,000). cell reporter, cycloheximide protein synthesis inhibition counterscreen. max response, %; in the data active = max response mostly above about 13%, no sharp cut-off; inactive = mostly below about 14%; also: read at 38.3 µM for the half of the compounds with a filed dose; 0% is about no effect
HCMV antiviral – blocks human cytomegalovirus replication | HFF cells, HCMV-luciferase reporter, 72 h; active compounds read low | actives 4.5% (n = 410,000) | activity change, negative = inhibition, % at 57.5 µM; in the data active = activity change below about -60%; inconclusive = no clear call, values can overlap the other calls; inactive = above about -39%; also: % is scaled to controls: 0 for no effect and ±100 for the full control effect
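Inhibition of viral replication was scored as loss of reporter luminescence in HFFs infected with HCMV-luciferase (MOI 1 PFU/cell) for 72 h; compounds tested at 2 doses, normalized to buffer and Salinomycin controls.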
Pf growth 96h – P. falciparum growth inhibition at 96 hour, primary screen for plastid delayed-death inhibitors; P. falciparum luciferase reporter growth, 96 h; Potency, µM (doses to about 28.7 µM), for the others: at the top dose activity change, negative = inhibition, usual class: inhibitors; actives 6.9% (n = 320,000); also: potency is read from the fitted curve at half-maximal effect; % is scaled to controls: 0 for no effect and ±100 for the full control effect
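Two parasite generations (96 h, 37 C, 5% CO2) of compound exposure in infected erythrocytes (0.05% parasitemia, 2% hematocrit). Luciferase-reporter P. falciparum; decreased luminescence indicates inhibited growth, aimed at apicoplast-acting delayed death.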
Pf growth 48h – inhibits P. falciparum growth in the first generation, 48 h | P. falciparum luciferase growth in erythrocytes, 48 h | Potency, µM (top dose mostly 28.7 µM), for the others: top-dose activity change, negative = inhibition, usual class: inhibitors | actives 5.9% (n = 310,000) | AID 504832; also: potency is read from the fitted curve at half-maximal effect; % is scaled to controls: 0 for no effect and ±100 for the full control effect
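In quantitative HTS format, infected erythrocytes bearing luciferase-reporter parasites were treated for a single generation at 37 C. Luminescence after adding detection reagent served as the growth measure.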
HCV inh – HCV inhibition; Huh7.5.1 HCVcc-Cre infection, luciferase reporter, 44 h; Potency, µM (titrated, usually from 41.8 µM), inactives show at the top dose activity change, negative = inhibition, actives largely listed as inhibitors; actives 3.4% (n = 340,000); AID 651820; also: potency is read from the fitted curve at half-maximal effect; % is scaled to controls: 0 for no effect and ±100 for the full control effect
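Cells (1,000/well) were plated 4 h before compound, then infected with HCVcc-Cre virus (~0.5 moi). After 44 h further culture, infection was read as luciferase luminescence following a 15 min substrate incubation at room temperature.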
Numbers without * were called inactive. Unless noted, calls follow the shape of the dose curve; as a rule, active = well fitted inhibition curve with a large enough effect; inconclusive = small, poorly fitted or top-dose-only effect, or another doubt; inactive = no such curve, though single readings can be large or run the other way.

CCOc1ccccc1NC(=O)c1ccccc1NC(=O)c1ccco1 was read as Shiga toxin inh 2, CHX counter -1, HCMV antiviral 24, Pf growth 96h 41%, Pf growth 48h inconclusive and HCV inh -21%.
`COc1ccccc1/C=C/c1nc(C#N)c(N(C)C)o1` gave Shiga toxin inh 87*, CHX counter 33*, HCMV antiviral 192, Pf growth 96h inconclusive, Pf growth 48h 80% and HCV inh 7%.
Screening COCCNc1nc2nonc2nc1N1C[C@H]2CC[C@H]1C2 returned Shiga toxin inh -13, CHX counter 1, HCMV antiviral 55, Pf growth 96h 10µM*, Pf growth 48h 12% and HCV inh 16%.
For COc1cccc(NC(=O)CSc2nnc(NC(=O)C3CCC3)s2)c1 the results were Shiga toxin inh -12, CHX counter 22, HCMV antiviral -26, Pf growth 96h 2%, Pf growth 48h 9% and HCV inh -10%.
Screening CCNc1nc(C)nc2c1oc1ccccc12 returned Shiga toxin inh -4, CHX counter 2, HCMV antiviral -9, Pf growth 96h 0.66µM*, Pf growth 48h 24% and HCV inh -13%.
For COc1cc(/C=N/NC(=O)CC2(C)OCCCO2)ccc1OCc1ccccc1 the results were Shiga toxin inh 9, CHX counter 23*, HCMV antiviral inconclusive, Pf growth 96h 5%, Pf growth 48h -17% and HCV inh inconclusive.
For C/C(=N\NC(=O)c1ccc(C)cc1)c1c(C)[nH]n(-c2ccccc2)c1=O the results were Shiga toxin inh 99, CHX counter 30*, HCMV antiviral -92*, Pf growth 96h 15µM*, Pf growth 48h -4% and HCV inh 2%.
For CS(=O)(=O)Nc1ccc(C(=O)Nc2ccc3ccccc3c2)cc1 the results were CHX counter 35*, HCMV antiviral 56, Pf growth 96h 43%, Pf growth 48h 115% and HCV inh inconclusive.
`O=C1CC(=O)Nc2ccccc2N1` gave HCMV antiviral -26.
CC(=O)Nc1cccc(NC(=O)CSc2ccc(-c3ccco3)nn2)c1 was read as Shiga toxin inh -5, CHX counter 17, HCMV antiviral -18, Pf growth 96h 9.3µM*, Pf growth 48h inconclusive and HCV inh -7%.
Cc1ccc(-c2csc(CC(N)=O)n2)cc1 was read as Shiga toxin inh 66*, CHX counter 31*, HCMV antiviral 0, Pf growth 96h inconclusive, Pf growth 48h 64% and HCV inh 25%.
`CN(C)CCCOC(=O)c1sc2ccccc2c1Cl` gave Shiga toxin inh 59*, CHX counter 39*, HCMV antiviral -16, Pf growth 96h 90%, Pf growth 48h 20% and HCV inh -14%.
CCc1ccc(-c2nc(CN3CCC(C(=O)NCc4ccccc4OC)CC3)c(C)o2)cc1 was read as Shiga toxin inh 19, CHX counter 16, HCMV antiviral -38, Pf growth 96h -27%, Pf growth 48h inconclusive and HCV inh 10µM*.
`CCN(CC)c1ccc(/C=N/NC(=O)c2cc(C)nc3ccccc23)cc1` gave Shiga toxin inh 15, CHX counter 10, HCMV antiviral -15, Pf growth 96h 5%, Pf growth 48h -17% and HCV inh 17%.
Screening COc1ccc(NS(=O)(=O)c2ccc(N3CCOCC3)c(NC(=O)c3ccc(F)cc3)c2)cc1 returned Shiga toxin inh -18, CHX counter -1, HCMV antiviral -33, Pf growth 96h inconclusive, Pf growth 48h -30% and HCV inh inconclusive.
For CC1CCN(C(=O)c2cc(-c3ccccc3O)on2)CC1 the results were Shiga toxin inh 85*, CHX counter 39*, HCMV antiviral -12, Pf growth 96h 1% and HCV inh 12%.
`O=C1OC(C(=O)NCc2ccccc2)Cc2ccccc21` (stereo not drawn) gave Shiga toxin inh 14, CHX counter 15, HCMV antiviral -27, Pf growth 96h 8%, Pf growth 48h 57% and HCV inh 11%.
`COc1ccc(C(=O)N2CCN(C(=O)C3CCCO3)CC2)cc1[N+](=O)[O-]` (stereo not drawn) gave HCMV antiviral -10 and HCV inh 7%.
`Cc1ccc2c(=O)cc(C(=O)Nc3c(C)n(C)n(-c4ccccc4)c3=O)oc2c1` gave HCMV antiviral -11.
Screening COc1ccccc1N1CCN(Cc2cccc(OC)c2OC)CC1 returned Shiga toxin inh -7, CHX counter -1, HCMV antiviral 15, Pf growth 48h -6% and HCV inh -3%.
`CCOC(=O)c1oc2ccc(S(=O)(=O)n3nc(-c4ccc(OC)cc4)cc3N)cc2c1C` gave Shiga toxin inh -5, CHX counter -1, HCMV antiviral -67*, Pf growth 96h 8%, Pf growth 48h inconclusive and HCV inh -5%.
CC(=O)c1c(C)[nH]c(C(=O)N2CCN(c3ccc(F)cc3)CC2)c1C was read as Shiga toxin inh -6, CHX counter 9, HCMV antiviral -71*, Pf growth 96h 20% and HCV inh -13%.
`C[C@@H]1Cn2cnc(C(=O)N[C@@H](Cc3c[nH]c4ccccc34)C(=O)OC(C)(C)C)c2C(=O)N1` gave HCMV antiviral -8.
For CCN(CC)C(=O)c1nc[nH]c1C(=O)O[C@@H](C)c1ccccc1 the results were HCMV antiviral 15 and HCV inh 15%.
`O=C(CCC1CCCC1)Nc1cc(C(F)(F)F)ccc1N1CCOCC1` gave HCMV antiviral -9, Pf growth 96h 13µM*, Pf growth 48h 12µM* and HCV inh 2%.
For CC1CCCCN1CCCNC(=O)Cn1ncc2c3ccccc3n(C)c2c1=O (stereo not drawn) the results were HCMV antiviral 31.
COC(=O)C=CC(=NNc1ccccc1)c1ccccc1 was read as HCMV antiviral 46 and HCV inh 22µM*.
Screening COc1ccc(-n2c(COc3ccc(C)cc3)nnc2SCC(=O)O)cc1 returned Shiga toxin inh -11, CHX counter 5, HCMV antiviral -12, Pf growth 96h inconclusive, Pf growth 48h -52% and HCV inh 24%.
CN1C(=O)c2ccc(NC(=O)c3ccc(Cl)cc3Cl)cc2C1=O was read as Shiga toxin inh 14, CHX counter 22*, HCMV antiviral 0, Pf growth 96h inconclusive, Pf growth 48h 30% and HCV inh -3%.
